According to PubChem BioAssay AID588477 (NMMLSC, 2011):
Calls of active or inactive are those of the source.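 The calls were made as follows: active = valid curve fit with half-effect dose at most 10 µM and total binding change across doses of 30 points or more; inactive = the rest.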

System: Rab7
Experiment: small GTPase nucleotide-binding inhibition, multiplex panel – biochemical, round 1 SAR, Mg buffer, multiplex flow cytometry, selectivity assay for Cdc42 probe extension project, SAR follow-up (AID 588477)
Conditions: GST-GTPase beads, Bodipy-GTP binding; series mostly up to 100 µM

SMILES | outcome
O=C(C#Cc1ccccc1)c1cccc([N+](=O)[O-])c1 | inactive
COc1ccc(C2CC(c3ccccc3)=NN2c2ccc(S(N)(=O)=O)cc2)cc1 (configuration not stated) | inactive
